# Test results as given in PubChem BioAssay AID1565 (Sanford-Burnham Center for Chemical Genomics, 2009).
# In all, about 290,000 compounds went through this assay and about 3,200 (1.1%) were called active. The full list was thinned out, with actives kept by preference. Values without a mark were called inactive. Rule as the data show it: active = inhibition above about 60%; inactive = the rest.
# Target: Phosphoethanolamine/phosphocholine phosphatase (Homo sapiens) (UniProt Q8TCT1)
# Assay: PubChem AID 1565
# Conditions: recombinant PHOSPHO1, absorbance phosphatase assay; at 13.3 µM; active compounds read high
# Chain of Phosphoethanolamine/phosphocholine phosphatase (Homo sapiens) (Q8TCT1 whole entry, looked up): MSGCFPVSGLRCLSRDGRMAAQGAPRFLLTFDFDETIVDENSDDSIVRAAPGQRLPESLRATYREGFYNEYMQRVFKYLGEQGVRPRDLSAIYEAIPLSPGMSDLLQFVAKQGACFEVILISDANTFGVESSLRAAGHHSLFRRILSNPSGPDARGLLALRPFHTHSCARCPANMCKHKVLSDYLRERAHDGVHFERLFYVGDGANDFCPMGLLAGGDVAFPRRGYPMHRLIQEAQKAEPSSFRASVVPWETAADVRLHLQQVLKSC
row,SMILES,inhibition
1,c1ccc(CCNC2CCCCCC2)cc1,31.6%
2,Cc1cc(=O)oc2c(C)c(OCC(=O)N3CCN(Cc4ccc5c(c4)OCO5)CC3)ccc12,27.9%
3,COc1cccc(CN2CCCC(C(=O)c3ccccc3SC)C2)c1O (stereo not given),12.9%
4,O=c1[nH]c(CN2CC=C(c3ccccc3)CC2)nc2scc(-c3cccs3)c12,50.8%
5,CCOC(=O)c1c(-c2ccccc2)oc2ccc(OC(=O)N(C)C)cc12,-3.7%
6,Cc1ccc(-c2nc3ccccc3c(=O)n2-c2ccc(Br)cn2)cc1,68.6% (active)
7,COc1cccc(N2C(=O)NC(=O)/C(=C\c3ccc([N+](=O)[O-])s3)C2=O)c1,-60.1%
8,Cc1nc2ccccn2c1P(=S)(N1CCCCC1)N1CCCCC1,15.2%
9,C[N+]12CN3CN(CN(C3)C1)C2,-34.4%
10,COc1ccccc1N=C1SCCCN1C,85.5% (active)
11,COCc1cc(OC(=O)N(C)C)nc(-c2ccc(C)c(Cl)c2)n1,20.3%
12,COC(=O)N(c1ccc(OC)cc1)P1(=S)OCCC(C)O1 (stereo not given),65.4% (active)
13,COc1ccc(N2C(=O)/C(=C/c3ccco3)C(=O)NC2=S)cc1,-112%
14,CC(C)(C)c1ccc(OC(=O)N2CCCCC2)cc1,27.4%
15,COc1ccccc1N=Nc1c(O)[nH]c(=S)[nH]c1=O,11.7%
16,Cc1ccc(-n2c(-c3ccc([N+](=O)[O-])cc3)nc3ccccc3c2=O)cc1,-3.5%
17,CC1=CC(=Cc2sc3ccccc3[n+]2C)C=C(C)O1,5.9%
18,O=c1c2ccccc2nc(-c2ccccc2)n1-c1ccccn1,32.4%
19,CCN(CC)CCOC(=O)c1cc2cc(COC)ccc2o1,94.9% (active)
20,O=c1c2ccccc2nc(-c2ccco2)n1-c1ccc(Br)cn1,-3.3%
21,O=C(O)c1ccccc1NC(=O)C1C2CCC(O2)C1C(=O)O (stereo not given),28.7%
22,Cc1cccc(NC(=O)N2CC3CC(C2)c2cccc(=O)n2C3)c1 (stereo not given),41.8%
23,O=c1c2ccccc2nc(/C=C/c2ccc(F)cc2)n1-c1ccccc1O,38.1%
24,COc1ccc(Br)cc1CNCCc1cccc(Cl)c1,13.9%
25,O=[N+]([O-])c1ccc(C2C3C(c4ccccc4)=NC4(CCCCC4)N32)cc1 (stereo not given),64.6% (active)
